Results: PubChem BioAssay
Activity calls are given as the source filed them. Unless noted, no rule for the calls is given here.

Tests used:
[1] = HepG2 liver cancer cell viability effects, profiling panel, resazurin fluorescence, 24 h, PK04 Diversity Set (AID 1172); settings: higher = more signal; also: test concentration not given here
[2] = basal S. cerevisiae growth modulation, no modifier, primary screen, OD600, strain BY4716, 24 h, basal condition (AID 1173); settings: OD600, 24 h, higher = more signal, called active from +8 up or from −8 down
[3] = MM1S myeloma cell viability, profiling panel, resazurin fluorescence, basal, 24 h, PK04 Diversity Set (AID 1174); settings: higher = more signal, called active from +8 up or from −8 down;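 also: MM1S multiple myeloma cell line; test concentration not given here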
[4] = biological target: Dihydroorotate dehydrogenase (quinone), mitochondrial (Plasmodium falciparum (isolate 3D7)) (UniProt Q08210); assay: PfDHODH enzyme inhibitors, primary screen, biochemical, C-terminal His tag, absorbance 600 nm (AID 1175); settings: DCIP absorbance 600 nm, higher = more signal, called active from +8 up or from −8 down;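 also: recombinant parasite enzyme with a five histidine tag at its C terminus; test concentration not given here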
[5] = P. aeruginosa biofilm formation inhibitors, primary screen, strain PAO1, LB-PBS medium, absorbance 600 nm (AID 1176); also: test concentration not given here; settings: P. aeruginosa PAO1 growth/biofilm, A600, 12 h; higher = more signal
[6] = S. cerevisiae RM11-1a growth modifiers, primary screen, strain RM11-1a, OD600, basal, 24 h (AID 1177); settings: OD600, 24 h, higher = more signal, called active from +8 up or from −8 down;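 also: cultures grown under basal conditions with no added stressor; test concentration not given here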
[7] = E. coli acrAB mutant growth effects, primary screen, E. coli filamentation inducers, strain DRC39, OD650, 24 h (AID 1178); settings: higher = more signal, called active from +8 up or from −8 down;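 also: growth measured as culture turbidity by optical density at 650 nm; test concentration not given here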
[8] = E. coli acrAB mutant growth effects, primary screen, E. coli filamentation inducers, strain DRC39, OD650, 48 h (AID 1179);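 also: screen aims at cell division blockers that make cells filament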; settings: E. coli DRC39 delta-acrAB growth, higher = more signal, called active from +8 up or from −8 down
[9] = RPMI8226 myeloma cell viability, profiling panel, resazurin fluorescence, basal, 24 h, PK04 Diversity Set (AID 1180); settings: higher = more signal;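 also: RPMI8826 multiple myeloma cell line at 5000 cells per well; test concentration not given here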
[10] = biological target: E3 ubiquitin-protein ligase XIAP (Homo sapiens) (UniProt P98170); assay: XIAP binders, primary screen, biophysical, small-molecule microarray, fluorescence 635 nm (AID 1181); settings: small-molecule microarray binding, higher = more signal;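 also: score merges 667 nm emission and signal to noise over triplicate slides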
Sequence of E3 ubiquitin-protein ligase XIAP (Homo sapiens) (P98170 whole entry, looked up): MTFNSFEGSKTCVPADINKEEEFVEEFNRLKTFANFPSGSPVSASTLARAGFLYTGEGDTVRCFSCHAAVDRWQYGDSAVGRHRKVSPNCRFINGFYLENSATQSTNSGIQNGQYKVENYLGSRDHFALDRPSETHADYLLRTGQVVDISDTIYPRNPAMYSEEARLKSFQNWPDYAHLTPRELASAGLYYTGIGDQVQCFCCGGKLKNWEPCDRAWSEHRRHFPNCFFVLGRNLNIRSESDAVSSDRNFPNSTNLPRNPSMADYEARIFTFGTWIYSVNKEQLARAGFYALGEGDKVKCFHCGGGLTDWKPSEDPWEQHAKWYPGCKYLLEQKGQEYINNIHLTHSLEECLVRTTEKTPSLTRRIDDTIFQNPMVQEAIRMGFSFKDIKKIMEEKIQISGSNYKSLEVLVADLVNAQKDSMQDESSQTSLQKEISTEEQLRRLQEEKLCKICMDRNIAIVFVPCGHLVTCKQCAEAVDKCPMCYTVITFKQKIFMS

Sequence of Dihydroorotate dehydrogenase (quinone), mitochondrial (Plasmodium falciparum (isolate 3D7)) (Q08210 whole entry, looked up): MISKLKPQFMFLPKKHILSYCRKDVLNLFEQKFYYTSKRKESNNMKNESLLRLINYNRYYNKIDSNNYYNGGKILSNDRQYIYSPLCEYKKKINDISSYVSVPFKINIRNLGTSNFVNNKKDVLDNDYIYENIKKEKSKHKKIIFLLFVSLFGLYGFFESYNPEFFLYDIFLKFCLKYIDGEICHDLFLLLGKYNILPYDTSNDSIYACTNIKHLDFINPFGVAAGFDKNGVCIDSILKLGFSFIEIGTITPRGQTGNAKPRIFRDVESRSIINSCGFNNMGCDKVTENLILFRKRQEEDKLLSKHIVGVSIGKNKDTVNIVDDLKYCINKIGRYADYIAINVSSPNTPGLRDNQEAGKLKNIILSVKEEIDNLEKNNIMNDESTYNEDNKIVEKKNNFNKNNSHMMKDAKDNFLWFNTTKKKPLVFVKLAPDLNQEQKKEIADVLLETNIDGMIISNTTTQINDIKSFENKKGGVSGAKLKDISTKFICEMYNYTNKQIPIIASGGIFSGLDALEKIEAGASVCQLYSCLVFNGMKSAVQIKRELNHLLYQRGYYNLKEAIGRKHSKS

SMILES	z-score [1]	z-score [2]	z-score [3]	composite z-score [4]	z-score [5]	z-score [6]	z-score [7]	z-score [8]	z-score [9]	composite z-score [10]
COc1ccc(OC[C@@H]2CC3[C@@H](c4ccc(Br)cc4)[C@H](C)CC[C@H]3C(=O)O2)cc1 (stereo not given in full)	0.527	-0.845 (inactive)	0.364 (inactive)	0.301 (inactive)	-0.315 (inactive)	0.0086 (inactive)	-0.941 (inactive)	-1.58 (inactive)	1.04	0.326
CC(C)=CCCC(C)=CCON=C1C[C@@H](O)[C@@H](O)[C@@H]2[C@@H]3C(=O)N(Cc4ccc5c(c4)OCO5)C(=O)[C@@H]3CC[C@@H]12	0.542	-0.872 (inactive)	0.411 (inactive)	-0.396 (inactive)	-0.437 (inactive)	0.268 (inactive)	0.499 (inactive)	-0.588 (inactive)	0.354	-0.17
C#CCCCON=C1C[C@@H](O)[C@@H](O)[C@@H]2[C@@H]3C(=O)N([C@@H](C)c4ccccc4)C(=O)[C@@H]3CC[C@@H]12	-0.121	0.858 (inactive)	-0.521 (inactive)	0.579 (inactive)	0.237 (inactive)	0.604 (inactive)	-0.612 (inactive)	-0.245 (inactive)	-0.245	-0.124
COC(=O)CC=C[C@@H](C)[C@@H](C=NOC[C@@H](C)[C@H](OCc1ccccc1)C(C)C)NS(=O)(=O)c1ccc(C)cc1	-1	-0.0668 (inactive)	-0.562 (inactive)	1.07 (inactive)	-0.291 (inactive)	0.391 (inactive)	-0.247 (inactive)	-1.18 (inactive)	0.0833	-0.0844
CO[C@@H]1C=CCC(=O)N[C@@H](C)C(=O)OC[C@@H](OC)[C@H](C)C=CCC(=O)OC[C@H]1C	-0.103	-0.615 (inactive)	0.697 (inactive)	-0.765 (inactive)	-0.507 (inactive)	-0.718 (inactive)	0.267 (inactive)	-0.42 (inactive)	0.103	-0.169
COC(=O)[C@@H]1CC[C@H](C)[C@@H](c2ccc(Br)cc2)N1	0.138	0.86 (inactive)	0.176 (inactive)	0.496 (inactive)	0.119 (inactive)	1.27 (inactive)	0.45 (inactive)	-0.836 (inactive)	0.279	1.27
CCN(CC)CC(O)CN1CCCCc2nc(C)c(C)cc21 (stereo not given)	-0.148	-0.571 (inactive)	0.423 (inactive)	-2.78 (inactive)	0.711 (inactive)	-1.48 (inactive)	0.721 (inactive)	0.0142 (inactive)	0.259	-0.271
CC(C)[C@@H](OCc1ccccc1)[C@H](C)CON=C1[C@H]2CCn3c(=O)n(-c4ccccc4)c(=O)n3[C@H]2[C@H](O)[C@@H]2O[C@H]12	-0.486	-1.96 (inactive)	-0.704 (inactive)	-1.78 (inactive)	-0.348 (inactive)	-0.402 (inactive)	0.961 (inactive)	0.876 (inactive)	-0.789	-0.193
CCOC(=O)[C@H](CC(C)C)NC(=O)CCC1CC(OC(=O)NCCc2ccc(F)cc2)CC2(CCCC(COC(=O)NCCCN3CCCC3=O)O2)O1 (stereo not given in full)	0.653	-0.796 (inactive)	0.469 (inactive)	0.0102 (inactive)	0.909 (inactive)	-0.129 (inactive)	0.698 (inactive)	-0.405 (inactive)	1.32	-0.179
C#CCCCON=C1C[C@@H](O)[C@@H](O)[C@@H]2[C@@H]3C(=O)N(C[C@@H]4CCCO4)C(=O)[C@@H]3CC[C@H]12	-0.344	0.767 (inactive)	-0.448 (inactive)	0.347 (inactive)	0.0001 (inactive)	0.364 (inactive)	-0.145 (inactive)	0.212 (inactive)	-0.179	-0.122
COC(=O)[C@H](C)NC(=O)CCC1CC(OC(=O)NCc2cccc3ccccc23)CC2(CCCC(COC(=O)NCCCN3CCCC3=O)O2)O1 (stereo not given in full)	0.607	-0.0554 (inactive)	0.478 (inactive)	-0.104 (inactive)	0.286 (inactive)	0.0627 (inactive)	0.992 (inactive)	-1.34 (inactive)	-0.0303	-0.273
CCOC(=O)CCN1C(=O)[C@H]2[C@H]3[C@H](O)[C@H](O)CC(=NNC(=O)OCc4ccc(OC)cc4)[C@H]3CC[C@H]2C1=O	0.0785	-3 (inactive)	-0.451 (inactive)	0.0913 (inactive)	1.07 (inactive)	-0.595 (inactive)	-0.653 (inactive)	-0.652 (inactive)	-0.244	0.12
CC(C)=CCCC(C)=CCON=C1[C@H]2CCn3c(=O)n(-c4ccccc4)c(=O)n3[C@H]2[C@H](O)[C@@H]2O[C@H]12	-0.792	-3.89 (inactive)	-2.7 (inactive)	-0.197 (inactive)	0.717 (inactive)	-0.0881 (inactive)	-0.611 (inactive)	0.092 (inactive)	-2.03	0.293
